Results as given in PubChem BioAssay AID1159580 (chemical genetic matrix, 2015).
About 2,000 (36%) of roughly 5,500 compounds were called active. Roughly 18% stayed inconclusive and do not appear here. Cut-off read from the data, not from the text of the source: active = normalized growth mostly below about 0.91 (no sharp cut-off); inconclusive = no clear call, values can overlap the other calls; inactive = mostly above about 0.92. The list shows a part of the results.

Experiment: chemical genetic growth profiling, strain panel (AID 1159580);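 note: tested at 20 µM; growth read once vehicle control cultures reached saturation at 30 °C; 1 = growth at the plate median or of vehicle wells; lower values mean less growth of the strain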
Conditions: growth OD

Measured: normalized growth

OC[C@H]1O[C@@H](O[C@H]2[C@H](O)[C@@H](O)[C@@H](O)O[C@@H]2CO)[C@H](O)[C@@H](O)[C@@H]1O
inactive: S. cerevisiae deletion strains, locus YJR075W, strain HOC1, active compounds read low 1.02 | S. cerevisiae deletion strains, locus YKL009W, strain mrt4, active compounds read low 1.1 | S. cerevisiae deletion strains, locus YKL068W, active compounds read low 1 | S. cerevisiae deletion strains, locus YKL085W, strain MDH1 (second series), active compounds read low 1.04 | S. cerevisiae deletion strains, locus YKL085W, strain MDH1, active compounds read low 1.04 | S. cerevisiae deletion strains, locus YKL160W, strain elf1, active compounds read low 1.02 | S. cerevisiae deletion strains, locus YKL190W, strain CNB1, active compounds read low 1.01 | S. cerevisiae deletion strains, locus YKR001C, strain vps1, active compounds read low 1.02 | S. cerevisiae deletion strains, locus YKR026C, strain gcn3, active compounds read low 0.992 | S. cerevisiae deletion strains, locus YKR091W, strain srl3, active compounds read low 1 | S. cerevisiae deletion strains, locus YLL001W, strain dnm1, active compounds read low 0.98 | S. cerevisiae deletion strains, locus YLL026W, active compounds read low 0.994 | S. cerevisiae deletion strains, locus YLL041C, strain sdh2, active compounds read low 1.02 | S. cerevisiae deletion strains, locus YLR027C, strain aat2, active compounds read low 1.01 | S. cerevisiae deletion strains, locus YLR039C, strain RIC1, active compounds read low 1.11 | S. cerevisiae deletion strains, locus YLR058C, strain SHM2, active compounds read low 1.02 | S. cerevisiae deletion strains, locus YLR102C, strain apc9, active compounds read low 1.02 | S. cerevisiae deletion strains, locus YLR113W, strain HOG1, active compounds read low 1.06 | S. cerevisiae deletion strains, locus YLR221C, strain rsa3, active compounds read low 0.98 | S. cerevisiae deletion strains, locus YLR258W, strain gsy2, active compounds read low 1.01 | S. cerevisiae deletion strains, locus YLR262C, strain YPT6 (second series), active compounds read low 1.04 | S. cerevisiae deletion strains, locus YLR262C, strain YPT6, active compounds read low 1.05 | S. cerevisiae deletion strains, locus YLR268W, strain sec22, active compounds read low 1.04 | S. cerevisiae deletion strains, locus YLR320W, strain mms22, active compounds read low 0.997 | S. cerevisiae deletion strains, locus YLR330W, strain CHS5, active compounds read low 1.02 | S. cerevisiae deletion strains, locus YLR342W, strain FKS1 (second series), active compounds read low 1.09 | S. cerevisiae deletion strains, locus YLR342W, strain FKS1, active compounds read low 1.01 | S. cerevisiae deletion strains, locus YLR357W, strain rsc2, active compounds read low 0.975 | S. cerevisiae deletion strains, locus YLR370C, strain arc18, active compounds read low 1.01 | S. cerevisiae deletion strains, locus YLR371W, strain rom2, active compounds read low 1.01 | S. cerevisiae deletion strains, locus YLR384C, strain iki3, active compounds read low 0.992 | S. cerevisiae deletion strains, locus YLR418C, strain cdc73, active compounds read low 0.975 | S. cerevisiae deletion strains, locus YML016C, strain PPZ1, active compounds read low 1.01 | S. cerevisiae deletion strains, locus YML032C, strain rad52, active compounds read low 1 | S. cerevisiae deletion strains, locus YML120C, strain ndi1, active compounds read low 1.01 | S. cerevisiae deletion strains, locus YML124C, strain tub3, active compounds read low 1.01 | S. cerevisiae deletion strains, locus YMR058W, strain fet3, active compounds read low 1 | S. cerevisiae deletion strains, locus YMR078C, strain ctf18, active compounds read low 1.01 | S. cerevisiae deletion strains, locus YMR125W, strain sto1, active compounds read low 0.993 | S. cerevisiae deletion strains, locus YMR129W, active compounds read low 1.01 | S. cerevisiae deletion strains, locus YMR205C, strain PFK2, active compounds read low 1.01 | S. cerevisiae deletion strains, locus YMR223W, strain ubp8, active compounds read low 0.993 | S. cerevisiae deletion strains, locus YMR231W, strain pep5, active compounds read low 0.992 | S. cerevisiae deletion strains, locus YMR263W, strain SAP30, active compounds read low 1.01 | S. cerevisiae deletion strains, locus YMR307W, strain GAS1, active compounds read low 1.07 | S. cerevisiae deletion strains, locus YNL067W, strain RPL9B, active compounds read low 1.02 | S. cerevisiae deletion strains, locus YNL071W, strain lat1, active compounds read low 1.02 | S. cerevisiae deletion strains, locus YNL153C, strain GIM3, active compounds read low 1.01 | S. cerevisiae deletion strains, locus YNL183C, strain NPR1, active compounds read low 0.968 | S. cerevisiae deletion strains, locus YNL209W, strain ssb2, active compounds read low 1.01 | S. cerevisiae deletion strains, locus YNL233W, strain BNI4, active compounds read low 1.01 | S. cerevisiae deletion strains, locus YNL248C, strain rpa49, active compounds read low 0.98 | S. cerevisiae deletion strains, locus YNL250W, strain rad50, active compounds read low 1.03 | S. cerevisiae deletion strains, locus YNL271C, strain bni1, active compounds read low 1.02 | S. cerevisiae deletion strains, locus YNL298W, strain CLA4, active compounds read low 0.999 | S. cerevisiae deletion strains, locus YNL307C, strain MCK1, active compounds read low 1.02 | S. cerevisiae deletion strains, locus YNL322C, strain KRE1 (second series), active compounds read low 0.996 | S. cerevisiae deletion strains, locus YNL322C, strain KRE1, active compounds read low 1.02 | S. cerevisiae deletion strains, locus YNR049C, strain mso1, active compounds read low 0.998 | S. cerevisiae deletion strains, locus YNR052C, strain pop2, active compounds read low 1.01 | S. cerevisiae deletion strains, locus YOL006C, strain TOP1, active compounds read low 1.15 | S. cerevisiae deletion strains, locus YOL012C, strain htz1 1.74 | S. cerevisiae deletion strains, locus YOL147C, strain pex11, active compounds read low 1.01 | S. cerevisiae deletion strains, locus YOR001W, strain rrp6, active compounds read low 0.988 | S. cerevisiae deletion strains, locus YOR061W, strain CKA2, active compounds read low 1.03 | S. cerevisiae deletion strains, locus YOR069W, strain VPS5, active compounds read low 1.01 | S. cerevisiae deletion strains, locus YOR070C, strain gyp1, active compounds read low 1 | S. cerevisiae deletion strains, locus YOR080W, strain dia2, active compounds read low 0.988 | S. cerevisiae deletion strains, locus YOR083W, strain WHI5, active compounds read low 1.06 | S. cerevisiae deletion strains, locus YOR106W, strain vam3, active compounds read low 1.04 | S. cerevisiae deletion strains, locus YOR136W, strain idh2, active compounds read low 1.01 | S. cerevisiae deletion strains, locus YOR144C, strain elg1, active compounds read low 1 | S. cerevisiae deletion strains, locus YOR184W, strain ser1, active compounds read low 1.02 | S. cerevisiae deletion strains, locus YOR231W, strain MKK1, active compounds read low 1 | S. cerevisiae deletion strains, locus YOR265W, strain rbl2, active compounds read low 1 | S. cerevisiae deletion strains, locus YOR270C, strain vph1, active compounds read low 1.13 | S. cerevisiae deletion strains, locus YOR290C, strain snf2, active compounds read low 1.03 | S. cerevisiae deletion strains, locus YOR316C, strain cot1, active compounds read low 1.02 | S. cerevisiae deletion strains, locus YPL051W, strain arl3, active compounds read low 0.992 | S. cerevisiae deletion strains, locus YPL078C, strain atp4, active compounds read low 1.01 | S. cerevisiae deletion strains, locus YPL106C, strain sse1, active compounds read low 1.02 | S. cerevisiae deletion strains, locus YPL240C, strain hsp82, active compounds read low 1 | S. cerevisiae deletion strains, locus YPL241C, strain CIN2, active compounds read low 1 | S. cerevisiae deletion strains, locus YPL256C, strain CLN2, active compounds read low 0.975 | S. cerevisiae deletion strains, locus YPR119W, strain clb2, active compounds read low 1.01 | S. cerevisiae deletion strains, locus YPR141C, strain kar3, active compounds read low 1 | S. cerevisiae deletion strains, locus YPR163C, strain tif3, active compounds read low 1 | S. cerevisiae deletion strains, locus YPR167C, strain met16, active compounds read low 1.02 | S. cerevisiae deletion strains, strain wtn01, active compounds read low 1.06 | S. cerevisiae strains, strain wild type, active compounds read low 1.02
